Measurements as given in PubChem BioAssay AID708 (SRMLSC, 2007).
Hit rate of the full screen: of about 65,000 compounds, fewer than 10 were called active. The list is a sample of the results. A number with no mark means an inactive call.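 Rule for the calls: active = at 10 µM dose, initial 340 nm absorbance at least 2 fold that of control wells; inactive = change under 2 fold.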

test: compound light absorbance at 340 nm, profiling panel, artefact control, biochemical, MLSMR library, data from PS, PMK, MK assays (AID 708); conditions: compound absorbance at 340 nm, fold over control; at 10 µM; stronger effect = higher value;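 note: initial absorbance extrapolated from kinetic A340 decline of NADH oxidation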

SMILES	fold change
N#Cc1c(N)n(CCOC(=O)c2ccc(Cl)cc2)c2nc3ccccc3nc12	1.01
CCc1cc(=O)oc2cc(C)cc(OC(C)C(=O)O)c12 (stereo not drawn)	1.04
O=c1[nH]nc(CSCc2ccccc2Cl)[nH]1	1.04
Cn1c(=O)n(C)c2cc(CNc3ccc(N4CCOCC4)c(C(=O)O)c3)ccc21	1
O=C(Cn1c(=O)sc2ccccc21)Nc1ccc2c(c1)OCCO2	1.01
Cc1ccc(S(=O)(=O)NCc2cn3ccsc3n2)c(C)c1	0.97
CCOc1ccc(OCC)c(NC(=O)C(NS(=O)(=O)c2ccc3c(c2)oc(=O)n3C)C(C)C)c1 (stereo not drawn)	0.97
COCC(C)N=CC1=C(O)CC(C)(C)CC1=O (stereo not drawn)	0.95
NC(=O)CSc1c[nH]c2ccccc12	1.01
COc1ccc(NC(C)=O)cc1NC(=O)CN1CCN(c2ccccn2)CC1	0.97
CCN1CCN(c2ncnc3c2oc2nc(C)c4c(c23)CC(C)(C)OC4)CC1	0.99
COc1ccc2nc(NC(=O)c3ccc(Br)s3)sc2c1	1.1
CCOC(=O)c1c(N)c(C#N)nn1-c1ccccc1C(=O)OC	1
Cc1nnc(SCc2cc(=O)[nH]c(N3CCN(Cc4ccccc4)CC3)n2)s1	1.01
O=C(Nc1ccccc1)c1cccnc1Nc1ccccc1	1.1
CCN(Cc1nc2ccccc2c(=O)[nH]1)Cc1cc(=O)oc2cc(C)c(C)cc12	1.01
CC(C)C(=O)Nc1c(C(=O)c2ccc(F)cc2)oc2ccccc12	1.11
Cc1ccc(S(=O)(=O)NCC(=O)N(CC(=O)NC2CCCCC2)Cc2ccco2)cc1	0.98
Cc1ccc(C)c(N2CCN(S(=O)(=O)c3ccc4c(c3)oc(=O)n4C)CC2)c1	0.98
C=CCNc1ncnc2ccc(Br)cc12	1.1
O=C(CSc1nnc(-c2cccs2)n1Cc1ccco1)c1ccc2c(c1)OCO2	1.08
CC(C)(C)NC(=O)Cn1nnc(-c2ccccc2Cl)n1	1.03
ON=C1/C(=N\O)CC2(C/C1=N/O)OCCO2	0.99
COC(=O)CNC(=O)c1ccc2c(c1)S(=O)(=O)c1ccccc1C2=O	1.02
CCOC(=O)c1oc2ccccc2c1NC(=O)c1cccs1	1.02

SMILES	fold change
CC(C)Oc1ccc(C2NC(=O)NC2=O)cc1 (stereo not drawn)	1
O=C(CS(=O)(=O)Cc1ccccc1)Nc1cccnc1	1.08
CCOC(=O)c1c(NC(=O)CCC(=O)NCc2ccco2)sc2c1CCCC2	1.03
CCCc1cc(=O)[nH]c(SCC(=O)OCc2ccccc2)n1	1.02
CCOC(=O)C1=C(C)N=c2s/c(=C\C(=O)OC)c(=O)n2C1c1ccc(OC)cc1 (stereo not drawn)	1.09
CCOC(=O)C1CCCN(Cc2nc(N)nc(Nc3ccc(C)cc3)n2)C1 (stereo not drawn)	1
CN(C)CCNC(=O)C(C(=O)c1ccccc1)n1ccccc1=O (stereo not drawn)	1.03
COCCNC(=S)c1ccc(OC)cc1	1.01
CCOC(=O)CSc1nnc(-c2cccc(Br)c2)o1	1.02
N#Cc1nc(N)nc(N(c2ccccc2)c2ccccc2)n1	1
Cc1ccccc1N1C(=O)C2ON(c3ccccc3)C(c3ccncc3)C2C1=O (stereo not drawn)	0.99
O=C(CCN1C(=O)c2ccccc2C1=O)NCCN1CCOCC1	0.99
COc1ccccc1-c1cc(C(=O)NCCCn2ccnc2)no1	0.99
NC(=O)Cn1c(=O)oc2ccccc21	0.97
O=C(Cn1c(=O)sc2ccccc21)Nc1nc2c(s1)CCCC2	1.03
O=C(Cn1nc(C(F)(F)F)c2c1CCC2)NCc1ccc(F)cc1	1.04
Cc1ccc(Oc2ccc(N)cc2)cc1	1.02
CCOC(=O)N1CCN(C(=O)CSc2nnc(-c3c[nH]c4ccccc34)n2CCOC)CC1	1.06
Cc1ccc(N2CCN(S(=O)(=O)N(C)C)CC2)cc1Cl	1.01
O=S(N1CCCCCC1)C12CC3CC(CC(C3)C1)C2 (stereo not drawn)	0.99
CC(C)OC(=O)CN1C(=O)c2ccccc2C1=O	1.01
CCS(=O)(=O)N1CCC(C(=O)N2CCN(c3ccccc3)CC2)CC1	1.02
CC1(C)CC(=O)c2sc(N)nc2C1	1.11
O=C(NCc1ccco1)c1cnn2c(C(F)(F)F)cc(-c3ccco3)nc12	1.04
CC1CCCN(c2ccc(C(=O)NCCc3ccccc3)cn2)C1 (stereo not drawn)	1.04

SMILES	fold change
O=C(c1ccc2c(c1)C(=O)N(c1ccc(Cl)cc1)C2=O)N1CCN(c2ccccn2)CC1	1
Cc1ccc2c(c1)c1ncn(CCC3=CCCCC3)c(=O)c1n2C	1
CCNc1nc(SCCOc2ccccc2)nc(N(C)C)n1	1.04
CCC(C(=O)NC1CCCC1)N(C(=O)c1snc(C(N)=O)c1N)c1ccc2c(c1)OCCO2 (stereo not drawn)	1.1
COc1ccc(C(=O)N(CCN2CCOCC2)CC(=O)NC2CCCC2)cc1OC	0.98
OCCCN1c2ccccc2Nc2nnc(-c3ccccc3)cc21	1.04
COc1ccccc1-c1cc(C(=O)N2CCCCC2)no1	1.02
Cc1ccc2nc(-c3ccc(SCC(=O)Nc4cc(C)on4)nc3)[nH]c2c1	1.14
CCNS(=O)(=O)c1ccc(NC(=O)Nc2cccc(OC)c2)cc1	1.06
O=C(NC1CCCC1)c1ccc(Br)s1	1.03
CCOC(=O)CSc1nnc(CNC(=O)Cc2ccccc2)n1-c1ccccc1OC	0.99
CCOc1ccc(C(CC(=O)O)NC(=O)COc2ccccc2)cc1 (stereo not drawn)	1.03
CCCC1C(c2ccccc2)C(C#N)(C#N)C2(C#N)CC1(N)NC2=O (stereo not drawn)	1.02
C#CCNc1nc(C(C)C)nc2c1nnn2Cc1ccccc1F	1.04
CN(C)/C=C1\C=C(c2ccccc2)OC1=O	1.21
O=C(c1cnn2ccccc12)N1CCc2ccccc21	1.12
CCOc1ccc(Cn2nnc(C(=O)Nc3ccc(OC)cc3OC)c2N)cc1	0.98
COc1ccc(NC(=O)c2cccc(NC(=O)c3ccco3)c2)c(OC)c1	1.07
O=C(NCCc1ccccn1)c1ccc(COc2ccccc2)o1	0.98
CCOC(=O)C1CCN(C(=O)Nc2ccc(Cl)cc2)CC1	1.01
COc1cccc(N(CC(=O)NC2CCCC2)C(=O)Cn2nnc(-c3ccc(C)cc3)n2)c1	1.01
Cc1nc(SCC(=O)Nc2cc(C)on2)c2c3c(sc2n1)CCCC3	1.02
CC1CCN(Cc2nc3c(c(=O)n(C)c(=O)n3C)n2CCc2ccccc2)CC1	0.98
NC(=O)COc1ccc2c3c(c(=O)oc2c1)CCCCC3	1.15
CCc1cc(=O)oc2cc(OCC(=O)N3CCCc4ccccc43)ccc12	1.08

SMILES	fold change
CCOC(=O)N1CCC(NC(=O)CCc2cn(C)c3ccccc23)CC1	0.98
Cc1ccnc(N2C(=O)c3ccccc3C2Nc2ccc3c(c2)OCCO3)c1 (stereo not drawn)	1.06
CCOc1ccc(-c2cn(S(=O)(=O)c3cccc4nsnc34)nc2N)cc1	0.98
c1ccc(-n2ncc3c2ncn2c(CSc4nc5ccccc5s4)nnc32)cc1	1.06
c1ccc2c(CNn3cnnc3)cccc2c1	1.05
Cc1ccc(C(=O)NCC2CCCO2)o1 (stereo not drawn)	1.04
CCn1c(CSc2nncn2-c2ccc(OC)cc2)nc2cc(S(=O)(=O)N(C)C)ccc21	0.96
CC(C)(O)C#Cc1ccc(C(=O)N2CCC(C(N)=O)(N3CCCCC3)CC2)cc1	1.04
CCN(CC)S(=O)(=O)c1ccc2nc(COC(=O)c3n[nH]c4ccccc34)[nH]c2c1	1.03
COc1cccc(-c2nnc(NC(=O)c3ccc(S(=O)(=O)N(CC(C)C)CC(C)C)cc3)o2)c1	1.06
CC12COC3(C(=O)Nc4ccc(Cl)cn4)CC1CCC32C (stereo not drawn)	1.04
Cc1nc(N2CCCC2C(=O)O)c2oc3ccccc3c2n1 (stereo not drawn)	1.02
CCCCN(CC)CCCNC(=O)CS(=O)(=O)Cc1nc(-c2cccc(OC)c2)oc1C	1
CC(=O)Nc1cccc(Oc2cc(C#N)c(C#N)cc2N2CCOCC2)c1	1.1
Cn1c2ccccc2c2c(C(=O)N3CCN(c4ccc(F)cc4)CC3)cn(C3CCCC3)c(=O)c21	1.05
COc1ccc(CCNS(=O)(=O)c2ccc(C(=O)NCc3ccco3)cc2)cc1OC	0.99
Cc1ccc(S(=O)(=O)NC(C)C(=O)Nc2ccccc2C(=O)N2CCCC2)cc1 (stereo not drawn)	0.96
COc1ccc(-n2nnnc2SCC(=O)c2ccc(OC)c(OC)c2)cc1	1.03
Cn1cnc2c1c(=O)n(Cc1c(Cl)cccc1Cl)c(=O)n2C	1.04
Cc1cc(C(=O)NCCCc2ccccc2)no1	1
COc1ccc(C(=O)Cn2nnc(-c3ccc(N4CCOCC4)cc3)n2)cc1OC	1
CCOc1cccc(-c2nn3c(-c4ccccn4)nnc3s2)c1	1.01
O=C(CN1CCN(C(=O)c2ccco2)CC1)Nc1ccc(Cl)c(C(F)(F)F)c1	1
